Measured values: PubChem BioAssay (NCI)
This is part of a sample that, as a whole, favours compounds with a hit. Of some 79,000 tested, about 15% had one in any assay. Unmarked numbers belong to inactive results. Active and inactive are the calls of the source. Cut-off read from the data, not from the text of the source: active = growth inhibition above about 70%; inactive = the rest.

Assay: NCI Yeast Anticancer Drug Screen. Data for the rad50 strain (AID 155);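 note: 0% = growth of vehicle-only cultures of the same strain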
Conditions: S. cerevisiae rad50 strain growth inhibition; at 5.0 µM (retest, dose inferred, filed as 0.5); hits give high values
How it was run: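 Inhibition values express reduced yeast growth in compound-treated cultures relative to vehicle-treated controls.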

Row | Structure (SMILES) | growth inhibition
1 | Cc1ccccc1Sc1ccccc1[N+](=O)[O-] | 2%
2 | Nc1nc(-c2ccc3c(c2)Sc2ccccc2O3)cs1 | 18%
3 | CC(C)(C)C1CCC2c3c([nH]c4ccccc34)C3C(=O)N(c4ccc(C(=O)O)cc4)C(=O)C3C2C1 (stereo not given) | 98% (active)
4 | CCC[CH2][Sn]([CH2]CCC)([O]N(C)C(=O)c1ccc(Br)cc1)[O]N(C)C(=O)c1ccc(Br)cc1 | 63%
5 | COC(=O)c1ccc([N+](=O)[O-])o1 | 7%
6 | O=C(OC1=C(Br)C(=O)c2ccccc2C1=O)c1ccccc1 | 13%
7 | O=C(O)C/C(=C\c1ccco1)C(=O)O | -8%
8 | N#C/C(=C/c1ccc([N+](=O)[O-])o1)c1ccccc1 | -6%
9 | CCN(CC)CCOc1ccc(C=C2c3ccccc3-c3ccccc32)cc1 | 98% (active)
10 | Nc1ncnc(N2CCOCC2)c1N | -1%
11 | Cc1cc(Cl)ccc1N1C(=O)C(=O)C(c2nc3ccccc3o2)C(=O)C1=O | 31%
12 | Cc1nc2c(Cl)nc(Cl)nc2s1 | -10%
13 | CC1=NOC(=O)/C1=C/c1ccc(Cl)c(Cl)c1 | -2%
14 | CN(CCC(=O)/C(=C\c1ccc(Cl)cc1)c1ccccc1)Cc1ccccc1 | 98% (active)
15 | C(=N\N=C\c1ccc2c(c1)OCO2)/c1ccc2c(c1)OCO2 | 2%
16 | Clc1ccc(CSc2ncnc3c2ncn3C2CCCCO2)cc1 (stereo not given) | -5%
17 | CC(=O)OC/C=C/CCCOC(C)=O | -15%
18 | CCCCCCCCCCOC(=O)c1cccnc1 | 5%
19 | Cc1ccc2c(c1)C1(SCC(=O)N1c1ccc(Cl)cc1)C(=O)N2 (stereo not given) | 1%
20 | Oc1ccc(C2CCc3ccccc32)cc1 (stereo not given) | -6%

Row | Structure (SMILES) | growth inhibition
21 | [O-][N+]1=C2CCC/C(=N/O)C2(O)C2CCCCC21N1CCOCC1 (stereo not given) | 26%
22 | CCCCN(c1ccccc1)c1ncnc2c1ncn2C | 1%
23 | Cc1cc(C)nc(/C=C/c2ccccc2)c1 | -1%
24 | CCCCN(C)N=Nc1c(C(N)=O)n[nH]c1C(C)C | 14%
25 | O=C1C(Cl)=C(Cl)C(=O)C2=C1CC(Cl)C(Cl)C2 (stereo not given) | 87% (active)
26 | O=C1Oc2ccccc2C(=O)/C1=C/N1C(=O)/C(=C/c2ccc3c(c2)OCO3)SC1=S | 7%
27 | O=C(/C=C/c1ccc(O)cc1)c1cc(Cl)ccc1O | 10%
28 | CCCC(C(=O)OCCNC1CCCCC1)c1ccccc1 (stereo not given) | 2%
29 | c1ccc2cc3c(cc2c1)Nc1c2ccccc2nc2cccc-3c12 | 31%
30 | CCCC1CCCC1(CC(=O)c1ccccc1)C(=O)O (stereo not given) | 21%
31 | COc1ccc(CCN2C(=O)C(=O)N(C3CCCCC3)C2=O)cc1OC | -1%
32 | COC(C(=O)O)c1ccccc1 (stereo not given) | -1%
33 | CCCCCCCCC(=O)NCCCNCCCNC(=O)CCCCCCCC | -17%
34 | C[Si](C)(CCC(=O)O)O[Si](C)(C)CCC(=O)O | -6%
35 | Cc1c2cc[n+](C)cc2c(C)c2c1[nH]c1ccc(Cl)cc12 | 43%
36 | O=[N+]([O-])c1ccc(C2=Nn3c(nnc3-c3ccc(Cl)cc3)SC2)o1 | 19%
37 | CCCCCCCCCCN(CCCCCCCCCC)CC(O)c1cc(-c2ccccc2)nc2ccccc12 (stereo not given) | -1%
38 | O=C(c1ccccc1)C(c1ccccc1)C1(O)C(=O)Nc2c(Cl)cc(Cl)cc21 (stereo not given) | 13%
39 | COC(=S)S | 3%
40 | CC/C(=C(\CC)c1ccc(O)c(CN(CC)CC)c1)c1ccc(OC)cc1 | -1%

Same assay, conditions: S. cerevisiae rad50 strain growth inhibition; at 50.0 µM (retest, dose inferred, filed as 5.0); hits give high values

Row | Structure (SMILES) | growth inhibition
41 | Cc1ccccc1Sc1ccccc1[N+](=O)[O-] | 35%
42 | Nc1nc(-c2ccc3c(c2)Sc2ccccc2O3)cs1 | 99% (active)
43 | CC(C)(C)C1CCC2c3c([nH]c4ccccc34)C3C(=O)N(c4ccc(C(=O)O)cc4)C(=O)C3C2C1 (stereo not given) | 98% (active)
44 | CCC[CH2][Sn]([CH2]CCC)([O]N(C)C(=O)c1ccc(Br)cc1)[O]N(C)C(=O)c1ccc(Br)cc1 | 98% (active)
45 | COC(=O)c1ccc([N+](=O)[O-])o1 | 42%
46 | O=C(OC1=C(Br)C(=O)c2ccccc2C1=O)c1ccccc1 | 99% (active)
47 | O=C(O)C/C(=C\c1ccco1)C(=O)O | 9%
48 | N#C/C(=C/c1ccc([N+](=O)[O-])o1)c1ccccc1 | -7%
49 | CCN(CC)CCOc1ccc(C=C2c3ccccc3-c3ccccc32)cc1 | 99% (active)
50 | Nc1ncnc(N2CCOCC2)c1N | -5%
51 | Cc1cc(Cl)ccc1N1C(=O)C(=O)C(c2nc3ccccc3o2)C(=O)C1=O | 98% (active)
52 | Cc1nc2c(Cl)nc(Cl)nc2s1 | 98% (active)
53 | CC1=NOC(=O)/C1=C/c1ccc(Cl)c(Cl)c1 | 70% (active)
54 | CN(CCC(=O)/C(=C\c1ccc(Cl)cc1)c1ccccc1)Cc1ccccc1 | 98% (active)
55 | C(=N\N=C\c1ccc2c(c1)OCO2)/c1ccc2c(c1)OCO2 | 4%
56 | Clc1ccc(CSc2ncnc3c2ncn3C2CCCCO2)cc1 (stereo not given) | 97% (active)
57 | CC(=O)OC/C=C/CCCOC(C)=O | 4%
58 | CCCCCCCCCCOC(=O)c1cccnc1 | 86% (active)
59 | Cc1ccc2c(c1)C1(SCC(=O)N1c1ccc(Cl)cc1)C(=O)N2 (stereo not given) | 57%
60 | Oc1ccc(C2CCc3ccccc32)cc1 (stereo not given) | 98% (active)

Row | Structure (SMILES) | growth inhibition
61 | [O-][N+]1=C2CCC/C(=N/O)C2(O)C2CCCCC21N1CCOCC1 (stereo not given) | 20%
62 | CCCCN(c1ccccc1)c1ncnc2c1ncn2C | 83% (active)
63 | Cc1cc(C)nc(/C=C/c2ccccc2)c1 | -10%
64 | CCCCN(C)N=Nc1c(C(N)=O)n[nH]c1C(C)C | 84% (active)
65 | O=C1C(Cl)=C(Cl)C(=O)C2=C1CC(Cl)C(Cl)C2 (stereo not given) | 98% (active)
66 | O=C1Oc2ccccc2C(=O)/C1=C/N1C(=O)/C(=C/c2ccc3c(c2)OCO3)SC1=S | 76% (active)
67 | O=C(/C=C/c1ccc(O)cc1)c1cc(Cl)ccc1O | 96% (active)
68 | CCCC(C(=O)OCCNC1CCCCC1)c1ccccc1 (stereo not given) | 18%
69 | c1ccc2cc3c(cc2c1)Nc1c2ccccc2nc2cccc-3c12 | 70% (active)
70 | CCCC1CCCC1(CC(=O)c1ccccc1)C(=O)O (stereo not given) | 52%
71 | COc1ccc(CCN2C(=O)C(=O)N(C3CCCCC3)C2=O)cc1OC | 2%
72 | COC(C(=O)O)c1ccccc1 (stereo not given) | 9%
73 | CCCCCCCCC(=O)NCCCNCCCNC(=O)CCCCCCCC | -17%
74 | C[Si](C)(CCC(=O)O)O[Si](C)(C)CCC(=O)O | 91% (active)
75 | Cc1c2cc[n+](C)cc2c(C)c2c1[nH]c1ccc(Cl)cc12 | 97% (active)
76 | O=[N+]([O-])c1ccc(C2=Nn3c(nnc3-c3ccc(Cl)cc3)SC2)o1 | 83% (active)
77 | CCCCCCCCCCN(CCCCCCCCCC)CC(O)c1cc(-c2ccccc2)nc2ccccc12 (stereo not given) | 74% (active)
78 | O=C(c1ccccc1)C(c1ccccc1)C1(O)C(=O)Nc2c(Cl)cc(Cl)cc21 (stereo not given) | 13%
79 | COC(=S)S | 1%
80 | CC/C(=C(\CC)c1ccc(O)c(CN(CC)CC)c1)c1ccc(OC)cc1 | 68%
